Compound activity deposited in PubChem BioAssay by National Center for Advancing Translational Sciences (NCATS).
This excerpt belongs to a sample that is enriched for hits.
LmPK inhibitor – inhibitors of Leishmania mexicana pyruvate kinase. purified LmPK, Kinase-Glo ATP luminescence, 1 h. Potency, µM (series often up to 57.5 µM), inactives show at the top dose activity change, negative = inhibition, usual class: inhibitors. hit rate 0.37% among 290,000. AID 1721; further: potency means the concentration at half of the fitted maximal effect; on the % scale 0 is the no-effect control and ±100 the full control effect
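Purified LmPK (0.1 nM) converted ADP (0.1 mM) to ATP with PEP (0.5 mM) in imidazole buffer pH 7.2 with KCl and MgCl2, 1 h at room temperature. ATP was read by Kinase-Glo luminescence; data normalized to uninhibited and no-enzyme controls.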
Shiga inhibitor – Shiga toxin inhibition | AID 2315 | Vero cells, Shiga toxin protein synthesis inhibition reporter | inhibition, % at 38.7 µM | hit rate 9.2% among 290,000; in the data active means inhibition mostly above about 28%, no sharp cut-off; inactive means mostly below about 43%; further: 0% is about no effect
FBPA Giardia inh – Giardia lamblia aldolase inhibition; A8B2U2; purified Giardia FBPA; Potency, µM (titrated, usually from 59.6 µM), for inactives: at the highest dose activity, negative = inhibition, usual class: inhibitors; hit rate 0.71% among 290,000; AID 2451; further: potency means the concentration at half of the fitted maximal effect; on the % scale 0 is the no-effect control and ±100 the full control effect; nearly all actives have a fitted effect of over 55% in size
Target sequence (A8B2U2 whole entry, looked up): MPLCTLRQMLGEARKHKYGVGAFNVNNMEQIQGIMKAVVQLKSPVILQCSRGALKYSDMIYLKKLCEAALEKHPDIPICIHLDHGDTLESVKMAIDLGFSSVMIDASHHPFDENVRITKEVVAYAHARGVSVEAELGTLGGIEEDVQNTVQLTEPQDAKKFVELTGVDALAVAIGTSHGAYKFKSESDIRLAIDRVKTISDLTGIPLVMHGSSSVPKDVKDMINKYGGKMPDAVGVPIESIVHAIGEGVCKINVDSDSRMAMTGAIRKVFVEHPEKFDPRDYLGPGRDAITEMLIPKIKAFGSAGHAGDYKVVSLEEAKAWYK
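Giardia FBPA (40 nM reagent) was preincubated 10 min at RT with compound (up to 57.5 uM final), then substrate plus GAPDH/TPI/NAD/arsenate coupling system with diaphorase/resazurin was added; resorufin fluorescence (525/598 nm) was read after 20 min.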
Cycloheximide cs – affects cycloheximide protein synthesis inhibition readout, counter-screen | hit rate 12% among 300,000 | max response, % | cell reporter, cycloheximide protein synthesis inhibition counterscreen; in the data active means max response mostly above about 13%, no sharp cut-off; inactive means mostly below about 14%; further: read at 38.3 µM for the half of the compounds with a filed dose; 0% is about no effect
RE007 growth inh – less growth of the S. pombe RE007 Vpr strain | Potency, µM (top dose mostly 92.2 µM), for inactives: top-dose activity change, negative = less growth, most hits filed as inhibitors | S. pombe RE007 Vpr strain, BacTiter-Glo ATP luminescence, 24 h | hit rate 0.21% among 360,000 | AID 651644; active means well fitted falling curve with a large enough effect; inconclusive means small, poorly fitted or top-dose-only effect; inactive means no such curve, though single readings can be large or run the other way; further: potency means the concentration at half of the fitted maximal effect; on the % scale 0 is the no-effect control and ±100 the full control effect; nearly all actives have a fitted effect of over 50% in size
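Fission yeast RE007 carrying one integrated HIV-1 vpr copy, seeded at OD 0.01 in PMG+AL medium with 23 nL pinned compound. Grown 24 h at 30 degrees; viability read by BacTiter-Glo luminescence after 5 min.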
TbPYK inhibitor – blocks Trypanosoma brucei pyruvate kinase | Q57TT1 | TbPYK enzyme, Kinase-Glo Plus ATP luminescence, 45 min | Potency, µM (doses to about 76.8 µM), for inactives: at the highest dose activity, negative = inhibition, usual class: inhibitors | hit rate 0.12% among 410,000; further: potency means the concentration at half of the fitted maximal effect; on the % scale 0 is the no-effect control and ±100 the full control effect; nearly all actives have a fitted effect of over 50% in size
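Enzyme and substrate buffer are dispensed first and compound is pin-transferred. ADP at 130 uM final then starts the reaction, which runs 45 min at room temperature. Detection reagent is added for 10 min before luminescence is imaged.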
* hit, by the source's call; [ ] = dose if it differs, or a comment. Unless noted, the call rests on the fitted dose curve; in most records, active means well fitted curve in the direction sought with a large enough effect; inconclusive means small, poorly fitted or top-dose-only effect, or another doubt; inactive means no such curve, though single readings can be large; an effect the other way counts as inactive or inconclusive.

How did COc1ccc(-c2nc3cnc(N4CCOCC4)nc3n(C)c2=O)cc1 do in these assays?
FBPA Giardia inh: 14%

What do the screens show for `CCn1c(/C=C/c2ccccc2)nc2ccccc21`?
LmPK inhibitor: 22µM*; Shiga inhibitor: 62*; FBPA Giardia inh: -15%; Cycloheximide cs: 33*; RE007 growth inh: inconclusive; TbPYK inhibitor: -7%

Results for COc1ccc(NC(=O)N(Cc2ccco2)C2CCN(C(C)=O)CC2)c(OC)c1 ?
TbPYK inhibitor: 0%

How did Cc1ccc(S(=O)(=O)NCC23C=CC(O2)C2C(=O)N(c4ccccc4)C(=O)C23)cc1 (configuration not stated) do in these assays?
LmPK inhibitor: 10%; Shiga inhibitor: -10; FBPA Giardia inh: 0%; Cycloheximide cs: 12; RE007 growth inh: 8.9µM*; TbPYK inhibitor: -17%

Results for Cc1cc(C)cc(C(=O)NCC(c2ccc(N(C)C)cc2)N2CCCC2)c1 (configuration not stated) ?
TbPYK inhibitor: -2%

How did CC(C)(C)c1ccc(N2C[C@@H](COc3ccc(C(=O)O)cc3)CC2=O)cc1 do in these assays?
Shiga inhibitor: 25; FBPA Giardia inh: 6%; Cycloheximide cs: 11

Results for O=C1CC(N2CCC(c3nc4ccccc4o3)CC2)C(=O)N1c1ccc(Cl)c(C(F)(F)F)c1 (configuration not stated) ?
LmPK inhibitor: 0%; Shiga inhibitor: 7; FBPA Giardia inh: -3%; Cycloheximide cs: 3; RE007 growth inh: 28µM*; TbPYK inhibitor: -3%

Results for COc1cccc(CNC(=O)CCc2c(C)nc3c(c2C)c(=O)n(C)c(=O)n3C)c1 ?
TbPYK inhibitor: 2%

Results for Cn1cccc1/C=N/NC(=O)c1cccs1 ?
LmPK inhibitor: -12%; Shiga inhibitor: 74*; Cycloheximide cs: 42*; RE007 growth inh: -19%; TbPYK inhibitor: -2%

What do the screens show for `Cc1ccc(-n2ccnc(NCc3cccs3)c2=O)cc1C`?
TbPYK inhibitor: 3%

Results for CC(C)OC(=O)c1ccc(NC(=O)c2ccco2)cc1 ?
LmPK inhibitor: 0%; Shiga inhibitor: 77*; FBPA Giardia inh: 1%; Cycloheximide cs: 46*; RE007 growth inh: -19%; TbPYK inhibitor: -18%

What do the screens show for `Cc1cccc(C(=O)N2N=C(c3ccc(NS(C)(=O)=O)cc3)CC2c2cccs2)c1` (configuration not stated)?
LmPK inhibitor: 7%; Shiga inhibitor: -5; FBPA Giardia inh: -2%; Cycloheximide cs: -3; RE007 growth inh: -1%; TbPYK inhibitor: 1%

How did Cc1ccc(NC(=O)COC(=O)C2CC2)cc1Cl do in these assays?
RE007 growth inh: 32%; TbPYK inhibitor: -4%

How did Cc1ccc2[nH]c(-c3ccccc3)cc(=O)c2c1 do in these assays?
LmPK inhibitor: -7%; Shiga inhibitor: 49; FBPA Giardia inh: 1%; Cycloheximide cs: 30*; RE007 growth inh: -15%; TbPYK inhibitor: -6%

Results for Cc1nc(C)c(-c2csc(NCc3ccccc3)n2)s1 ?
LmPK inhibitor: 9%; Shiga inhibitor: 31; FBPA Giardia inh: -15%; Cycloheximide cs: 33*; RE007 growth inh: -4%; TbPYK inhibitor: 5%

What do the screens show for `Cc1ccc2nc(NC(=O)COC(=O)c3ccc(Br)o3)sc2c1`?
LmPK inhibitor: 2%; Shiga inhibitor: 133*; FBPA Giardia inh: -4%; Cycloheximide cs: 23*; RE007 growth inh: -5%; TbPYK inhibitor: -14%

What do the screens show for `CS(=O)(=O)c1ccc(Cl)c(NC(=O)COC(=O)CCCN2C(=O)c3cccc4cccc(c34)C2=O)c1`?
RE007 growth inh: 11%; TbPYK inhibitor: 2%

Results for CN1CCN(c2ccc(NC(=O)COc3ccccc3Cl)cc2)CC1 ?
LmPK inhibitor: 1%; Shiga inhibitor: 76*; FBPA Giardia inh: 1%; Cycloheximide cs: 26*; RE007 growth inh: -6%; TbPYK inhibitor: -3%

Results for O=C(CCS(=O)(=O)c1cc(Br)cc2c1N(C(=O)C1CC1)CC2)NCc1ccc(Cl)cc1 ?
TbPYK inhibitor: -7%

Results for CC(=O)NC(C)(c1ccccc1)c1nc(-c2cc(F)cc(F)c2)cs1 (configuration not stated) ?
RE007 growth inh: 9%; TbPYK inhibitor: 5%

How did O=C(c1cc(COc2c(F)cccc2F)on1)N1CCC(c2ccncc2)CC1 do in these assays?
LmPK inhibitor: 4%; Shiga inhibitor: 28; FBPA Giardia inh: 2%; Cycloheximide cs: 7; RE007 growth inh: 1%; TbPYK inhibitor: -3%

What do the screens show for `COc1cccc2sc(Nc3nnc(-c4ccccc4Cl)o3)nc12`?
LmPK inhibitor: -1%; Shiga inhibitor: -3; FBPA Giardia inh: inconclusive; Cycloheximide cs: 0; RE007 growth inh: -17%; TbPYK inhibitor: 2%

How did O=C(c1cc(-c2ccc(Br)cc2)n[nH]1)N1CCN(S(=O)(=O)c2ccc(Cl)s2)CC1 do in these assays?
TbPYK inhibitor: 0%[15.4 µM]

What do the screens show for `CC(=O)Nc1ccc(C(=O)CSc2nnnn2C2CCCC2)cc1`?
LmPK inhibitor: -11%; Shiga inhibitor: 24; FBPA Giardia inh: -2%; Cycloheximide cs: 15*; RE007 growth inh: 3%; TbPYK inhibitor: -5%

Results for Cc1ccn2c(NC(=O)c3cccc(Cl)c3)c(-c3ccccc3)nc2c1 ?
TbPYK inhibitor: 4%

How did O=C(NNC(=O)c1ccccc1OCc1ccccc1)c1ccccc1F do in these assays?
LmPK inhibitor: 0%; Shiga inhibitor: 73*; FBPA Giardia inh: -11%; Cycloheximide cs: 69*; RE007 growth inh: -9%; TbPYK inhibitor: 0%

How did O=C(Cn1ccc(C(F)(F)F)n1)N/N=C/c1ccc2c(c1)OCO2 do in these assays?
LmPK inhibitor: -6%; Shiga inhibitor: 122*; FBPA Giardia inh: 4%; Cycloheximide cs: 37*; RE007 growth inh: 43%; TbPYK inhibitor: -9%

Results for O=c1c2c3c(sc2n(Cc2ccc(F)cc2Cl)c(=O)n1-c1ccc(Cl)cc1)CCC3 ?
TbPYK inhibitor: 0%
